Laboratory results from PubChem BioAssay (NCATS).
Results filed as inconclusive are left out. The source made the active and inactive calls. Unless noted, calls follow the shape of the full dose curve.

Assays:
[1] = biological target: Lysosomal acid glucosylceramidase (Homo sapiens) (UniProt P04062); test: Glucocerebrosidase-p2 (AID 348; in the data active = potency below about 10 µM; also: potency is read from the fitted curve at half-maximal effect); details: purified GBA, blue fluorogenic substrate, 40 min
In short: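 Compounds titrated from 0.6 nM upwards against 0.2 nM enzyme in pH 5.9 citric acid/KH2PO4, taurocholate, tween-20; blue fluorogenic substrate 80 uM, 40 min room temperature, stopped and read Ex 365/Em 440 for AC50.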

[2] = biological target: Cytochrome P450 1A2 (Homo sapiens) (UniProt P05177); test: p450-cyp1a2 (AID 410); details: recombinant CYP1A2, luciferin-ME demethylation, luminescence; series mostly up to 57 µM; also: potency is read from the fitted curve at half-maximal effect
In short: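 Inhibition was calculated relative to 57 uM furafylline (full inhibition). The reaction used human CYP1A2 at 20nM with Luciferin-ME at its Km, 100uM, driven by an NADPH-regenerating system for 60 min at room temperature.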

[3] = biological target: Glucocorticoid receptor (Homo sapiens) (UniProt P04150); test: GR-GFP Redistribution (AID 450;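 active = compounds whose dose series gives a full or clear partial fitted curve of increased nuclear translocation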; also: potency is read from the fitted curve at half-maximal effect); details: U2OS GR-GFP nuclear translocation, laser cytometry, 2 h
[4] = biological target: Glucocorticoid receptor (Homo sapiens) (UniProt P04150); test: GR-EFC Redistribution (AID 451); details: CHO-K1 GR-EFC translocation, beta-gal luminescence, 2 h; also: potency is read from the fitted curve at half-maximal effect
In short: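 CHO-K1 cells stably expressing nuclear-localized β-gal enzyme acceptor and GR fused C-terminally to the enzyme donor fragment; ligand-driven nuclear translocation restores β-gal by complementation. Compounds titrated up to 46 uM final, 2 h at 37 °C; luminescence read.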

[5] = biological target: Mitogen-activated protein kinase 10 (Mus musculus) (UniProt Q61831); test: JNK3 AlphaScreen Assay (AID 530; active = well fitted curve in either direction with a large enough effect, not every such curve was filed as active;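 also: kinase came from lysate of stimulated human HepG2 cells; signal reports phosphorylation of biotinylated GST-cJun 1-79 at Ser73 with 10 µM ATP; % is scaled to controls: 0 for no effect and ±100 for the full control effect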); details: JNK3 lysate, c-Jun phosphorylation; series mostly up to 57.1 µM
In short: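 JNK3 came from HepG2 lysates pre-activated with IL-1beta and TNF-alpha and phosphorylated biotinylated GST-cJun (1-79) at 10 uM ATP, pH 7.6, room temperature. Compounds were titrated. AlphaScreen signal used anti-phospho-cJun (Ser73) antibody.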

[6] = biological target: Cytochrome P450 3A4 (Homo sapiens) (UniProt P08684); test: qHTS Assay for Activators of Cytochrome P450 3A4 (AID 885; active = well fitted curve in the direction sought with a large enough effect; an effect the other way counts as inactive or inconclusive; also: nearly all actives have a fitted effect of over 65% in size); details: recombinant CYP3A4, Luciferin-PPXE luminescence, 60 min; series mostly up to 57.1 µM
In short: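 Signal was normalized against complete inhibition by 57 uM ketoconazole. The reaction used 20nM CYP3A4 with 25uM Luciferin-PPXE, 10-min compound preincubation and a 60-min NADPH-supported step at RT.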

[7] = qHTS Assay for Lipid Storage Modulators (AID 1519); details: Drosophila S3 cells, BODIPY lipid droplet/cell ratio, laser cytometry, cells loaded with oleic acid; for activity change, negative = inhibition: at 57.5 µM (top of the series)
In short: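 Cells seeded at 5,000 per well were treated with compounds over a concentration series and loaded with oleic acid (400 uM, as added). Lipid droplet fluorescence (488 nm excitation, 500-530 nm channel) was read by laser-scanning cytometry and normalized to 20 uM Triacsin C.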

[8] = Primary qHTS for small molecule stabilizers of the endoplasmic reticulum resident proteome: Secreted ER Calcium Modulated Protein (SERCaMP) assay (AID 1508630; active = well fitted curve in the direction sought with a large enough effect; an effect the other way counts as inactive or inconclusive; also: % is scaled to controls: 0 for no effect and ±100 for the full control effect); details: SH-SY5Y GLuc-SERCaMP (Gaussia luciferase released on ER calcium loss) secretion, thapsigargin, luminescence; series mostly up to 38.4 µM
In short: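 GLuc-SERCaMP-expressing SH-SY5Y cells, pretreated 16 h with compound, are challenged with thapsigargin to empty ER calcium stores; after 4 h, coelenterazine is added directly to the medium and luminescence is imaged.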

[9] = Stat Signaling Pathway (AID 446; active = well fitted curve in either direction with a large enough effect, not every such curve was filed as active;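 also: ME-180 cervical cancer cells given 40 pM IL-6 alongside compound; SIE-controlled beta-lactamase reporter measured as 460/530 nm FRET emission ratio; % is scaled to controls: 0 for no effect and ±100 for the full control effect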); details: ME-180 SIE beta-lactamase reporter, IL-6 stimulated, 5 h; at 7.69 µM (top of the series) unless noted
In short: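 Reporter line: ME-180 cervical carcinoma, SIE-beta-lactamase. Treatment: compound with 40 pM IL-6, 5 hrs, 37 C, in low-serum OPTI-MEM with 10 mM HEPES pH 7.3. Detection: 460/530 nm fluorescence.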

[10] = biological target: 3',5'-cyclic-AMP phosphodiesterase 4B (Homo sapiens) (UniProt Q07343); test: qHTS Assay for Inhibitors of PDE-IV (AID 607; active = well fitted activation curve with a large enough effect in the main read-out, with a control signal flat, not every such curve was filed as active; also: % of control where 0% means no effect); details: HEK293 ACTOne CNG channel cells, membrane potential fluorescence; series mostly up to 22.9 µM
In short: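 Cell-based read-out of cAMP via a modified cyclic nucleotide-gated channel and membrane potential dye (535/590 nm) in HEK293 cells expressing PDE4 endogenously. Compounds tested up to 22.9 uM final; 100 uM RO 20-1724 reference.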

[11] = Confirmation and Secondary Assay for Modulators of Hemoglobin Beta Chain Splicing at IVS2 705 locus (AID 930; active = well fitted curve in the direction sought with a large enough effect; an effect the other way counts as inactive or inconclusive;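 also: HeLa cells stably expressing the EGFP-705 splicing reporter; % of control where 0% means no effect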); details: HeLa EGFP-705 splicing reporter, GFP fluorescence, 48 h; series mostly up to 38.3 µM
In short: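 HeLa cells stably carrying EGFP interrupted by mutant beta-globin IVS2-705 intron (CMV-driven) were seeded at 500 cells/well, treated next day with compound for 2 days at 37C; corrected splicing restores EGFP, read as total peak GFP intensity per well.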

[12] = biological target: Cytochrome P450 2C9 (Homo sapiens) (UniProt P11712); test: qHTS Assay for Inhibitors and Substrates of Cytochrome P450 2C9 (AID 883; active = well fitted curve in the direction sought with a large enough effect; an effect the other way counts as inactive or inconclusive; also: potency is read from the fitted curve at half-maximal effect; nearly all actives have a fitted effect of over 60% in size); details: recombinant CYP2C9, luciferin-H luminescence, 60 min; series mostly up to 57.1 µM
In short: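 Human CYP2C9 (10nM) hydroxylated Luciferin-H (100uM, at its KM) to luciferin in 25mM KPO4. Compound was preincubated 10 min at 37C, then NADPH regeneration started a 60 min reaction at 37C. Luminescence was read after detection reagent, normalized to 57uM sulphaphenazole.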

[13] = NFAT Signaling Pathway (AID 444; active = well fitted curve in either direction with a large enough effect, not every such curve was filed as active;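 also: carbachol stimulus at about its EC50 of 1 µM final; % is scaled to controls: 0 for no effect and ±100 for the full control effect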); details: Jurkat NFAT-bla M1, carbachol, beta-lactamase ratio, 5 h; at 7.69 µM (top of the series) unless noted
In short: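 Jurkat cells carrying an NFAT-driven β-lactamase reporter and co-transfected muscarinic M1 receptor were treated with compound plus carbachol (1 uM final, an EC50 level) for 5 h at 37 °C. CCF4 loading followed for 1 h at RT; 460/530 nm ratio gave %activity.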

[14] = measured here: cell count channel max response
[15] = measured here: lipid channel max response

Chain of Lysosomal acid glucosylceramidase (Homo sapiens) (P04062 whole entry, looked up): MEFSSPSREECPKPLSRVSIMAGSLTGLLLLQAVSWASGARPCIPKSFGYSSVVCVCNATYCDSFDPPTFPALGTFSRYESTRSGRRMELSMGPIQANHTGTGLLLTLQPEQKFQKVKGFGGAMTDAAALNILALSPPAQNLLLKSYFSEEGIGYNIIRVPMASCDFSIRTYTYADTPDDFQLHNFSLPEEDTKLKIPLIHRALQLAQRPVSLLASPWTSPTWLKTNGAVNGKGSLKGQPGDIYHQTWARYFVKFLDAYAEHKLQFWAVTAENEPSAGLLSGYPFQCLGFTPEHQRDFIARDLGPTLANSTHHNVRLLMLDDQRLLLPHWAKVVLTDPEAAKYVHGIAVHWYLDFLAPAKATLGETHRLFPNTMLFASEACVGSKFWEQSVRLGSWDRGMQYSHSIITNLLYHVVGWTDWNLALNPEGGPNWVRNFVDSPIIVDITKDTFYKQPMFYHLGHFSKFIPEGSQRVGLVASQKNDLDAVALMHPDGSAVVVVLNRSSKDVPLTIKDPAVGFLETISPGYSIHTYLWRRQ
Chain of Cytochrome P450 1A2 (Homo sapiens) (P05177 whole entry, looked up): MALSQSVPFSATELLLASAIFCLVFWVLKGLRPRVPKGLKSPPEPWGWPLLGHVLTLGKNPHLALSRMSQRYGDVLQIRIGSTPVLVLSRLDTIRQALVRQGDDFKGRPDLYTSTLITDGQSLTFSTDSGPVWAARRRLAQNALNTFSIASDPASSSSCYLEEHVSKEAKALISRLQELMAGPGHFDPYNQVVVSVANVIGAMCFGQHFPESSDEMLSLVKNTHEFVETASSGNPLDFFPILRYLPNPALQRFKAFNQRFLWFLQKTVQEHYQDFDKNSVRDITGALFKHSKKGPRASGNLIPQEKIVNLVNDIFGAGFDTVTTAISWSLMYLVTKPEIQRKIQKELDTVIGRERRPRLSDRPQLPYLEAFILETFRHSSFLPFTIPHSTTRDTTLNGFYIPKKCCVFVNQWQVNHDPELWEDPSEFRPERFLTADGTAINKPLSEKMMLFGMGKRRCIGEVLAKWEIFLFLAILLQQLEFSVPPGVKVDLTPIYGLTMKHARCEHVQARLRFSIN
Chain of Glucocorticoid receptor (Homo sapiens) (P04150 whole entry, looked up, the tested form may be a part): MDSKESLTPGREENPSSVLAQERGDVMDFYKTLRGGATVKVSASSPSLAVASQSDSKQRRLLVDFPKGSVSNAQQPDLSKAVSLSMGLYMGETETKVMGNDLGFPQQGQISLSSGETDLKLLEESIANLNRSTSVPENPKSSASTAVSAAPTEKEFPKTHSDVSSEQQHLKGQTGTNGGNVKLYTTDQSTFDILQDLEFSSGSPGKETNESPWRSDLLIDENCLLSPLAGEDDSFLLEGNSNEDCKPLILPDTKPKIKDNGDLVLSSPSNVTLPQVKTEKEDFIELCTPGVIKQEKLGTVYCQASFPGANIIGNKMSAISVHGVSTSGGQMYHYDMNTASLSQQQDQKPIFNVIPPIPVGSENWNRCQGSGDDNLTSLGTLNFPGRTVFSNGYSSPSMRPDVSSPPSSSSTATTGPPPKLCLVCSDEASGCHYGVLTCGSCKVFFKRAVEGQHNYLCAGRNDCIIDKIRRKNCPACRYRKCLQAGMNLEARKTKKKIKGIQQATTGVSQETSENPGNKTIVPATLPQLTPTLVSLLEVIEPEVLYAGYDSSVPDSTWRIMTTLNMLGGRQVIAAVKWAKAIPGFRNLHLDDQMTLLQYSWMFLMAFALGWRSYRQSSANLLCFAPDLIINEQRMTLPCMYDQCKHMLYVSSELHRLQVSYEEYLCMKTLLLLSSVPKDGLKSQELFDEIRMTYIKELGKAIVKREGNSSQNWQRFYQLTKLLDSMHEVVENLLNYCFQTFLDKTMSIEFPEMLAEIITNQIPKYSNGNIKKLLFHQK
Chain of 3',5'-cyclic-AMP phosphodiesterase 4B (Homo sapiens) (Q07343 whole entry, looked up): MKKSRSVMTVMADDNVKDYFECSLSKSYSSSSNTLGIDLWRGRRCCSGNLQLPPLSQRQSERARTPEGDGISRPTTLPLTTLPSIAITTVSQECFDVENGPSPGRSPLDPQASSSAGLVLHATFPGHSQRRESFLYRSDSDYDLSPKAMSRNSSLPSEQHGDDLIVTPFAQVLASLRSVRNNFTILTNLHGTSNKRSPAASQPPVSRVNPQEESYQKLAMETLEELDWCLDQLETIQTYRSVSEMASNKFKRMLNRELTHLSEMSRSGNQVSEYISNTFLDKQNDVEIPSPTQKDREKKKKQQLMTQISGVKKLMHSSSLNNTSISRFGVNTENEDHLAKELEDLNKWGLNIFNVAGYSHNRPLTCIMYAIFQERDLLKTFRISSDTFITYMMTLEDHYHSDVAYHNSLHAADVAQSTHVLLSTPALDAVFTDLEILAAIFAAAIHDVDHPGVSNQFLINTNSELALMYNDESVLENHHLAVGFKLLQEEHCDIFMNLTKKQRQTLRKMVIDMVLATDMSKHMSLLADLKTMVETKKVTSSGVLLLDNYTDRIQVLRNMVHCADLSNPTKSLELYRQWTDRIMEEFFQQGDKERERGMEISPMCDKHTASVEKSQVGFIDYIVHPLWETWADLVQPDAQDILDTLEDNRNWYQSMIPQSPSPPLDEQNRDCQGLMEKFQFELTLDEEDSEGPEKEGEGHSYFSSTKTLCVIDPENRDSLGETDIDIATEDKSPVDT
Chain of Cytochrome P450 3A4 (Homo sapiens) (P08684 whole entry, looked up): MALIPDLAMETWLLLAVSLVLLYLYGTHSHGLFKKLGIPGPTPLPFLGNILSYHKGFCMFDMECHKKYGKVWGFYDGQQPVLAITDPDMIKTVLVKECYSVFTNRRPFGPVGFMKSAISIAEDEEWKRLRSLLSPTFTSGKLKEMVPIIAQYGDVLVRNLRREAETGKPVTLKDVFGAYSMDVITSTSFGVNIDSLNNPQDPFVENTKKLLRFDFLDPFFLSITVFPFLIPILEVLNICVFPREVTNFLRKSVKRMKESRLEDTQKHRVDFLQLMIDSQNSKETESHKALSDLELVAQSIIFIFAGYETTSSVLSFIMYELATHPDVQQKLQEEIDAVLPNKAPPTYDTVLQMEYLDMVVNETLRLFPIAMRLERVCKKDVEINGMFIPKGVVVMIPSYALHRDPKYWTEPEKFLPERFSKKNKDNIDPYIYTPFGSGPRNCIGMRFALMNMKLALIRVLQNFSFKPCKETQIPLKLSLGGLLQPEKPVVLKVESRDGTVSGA
Chain of Cytochrome P450 2C9 (Homo sapiens) (P11712 whole entry, looked up): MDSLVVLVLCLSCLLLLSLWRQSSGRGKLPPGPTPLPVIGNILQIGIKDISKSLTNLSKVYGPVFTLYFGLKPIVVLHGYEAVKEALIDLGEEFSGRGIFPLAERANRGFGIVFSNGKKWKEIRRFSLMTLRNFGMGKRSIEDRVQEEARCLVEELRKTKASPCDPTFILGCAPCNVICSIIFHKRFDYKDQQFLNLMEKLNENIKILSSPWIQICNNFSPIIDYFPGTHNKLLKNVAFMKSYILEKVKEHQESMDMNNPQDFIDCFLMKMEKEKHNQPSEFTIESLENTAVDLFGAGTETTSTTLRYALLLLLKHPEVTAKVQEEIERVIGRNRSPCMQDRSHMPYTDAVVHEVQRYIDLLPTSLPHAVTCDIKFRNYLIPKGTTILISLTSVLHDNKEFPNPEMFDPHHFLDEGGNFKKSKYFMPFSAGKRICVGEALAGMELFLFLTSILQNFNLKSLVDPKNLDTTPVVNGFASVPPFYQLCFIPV

Row | SMILES | Potency [1] | Potency [2] | Potency [3] | Potency [4] | Potency [5] | Potency [6] | activity change, negative = inhibition [7] | max response [7, 14] | max response [7, 15] | outcome [8] | activity, negative = inhibition [9] | Potency [10] | outcome [11] | Potency [12] | activity change, negative = inhibition [13]
1 | CCNc1ncc2nc(-c3ccc(OC)cc3)c(=O)n(Cc3cccc(OC)c3)c2n1 | > 11.4 µM (inactive) | 15.8 µM (active) | > 9.22 µM (inactive) | > 46 µM (inactive) | inactive | inactive | -12% (inactive) | -21.5% | -29.7% | inactive |  |  |  |  | 
2 | COc1ccc(C(=O)N2CCC3(CCN(Cc4ccc(C#N)cc4)CC3)CC2)cc1 | > 11.4 µM (inactive) | 12.6 µM (active) |  | > 46 µM (inactive) | inactive |  | 1.02% (inactive) | 16.6% | 21% | inactive | 0.785% (inactive) | inactive |  |  | 
3 | COc1ccc(-n2c(=O)c(-c3cccs3)nc3cnc(N4CCNCC4)nc32)cc1 | > 11.4 µM (inactive) | 5.01 µM (active) | > 9.22 µM (inactive) | > 46 µM (inactive) | inactive | inactive | 2.69% (inactive) | 3.53% | 6.61% | inactive |  | inactive |  |  | 
4 | Cc1cccc(CNc2nc(-c3c(C)noc3C)nc3ccccc23)c1 | > 11.4 µM (inactive) |  | > 46 µM (inactive) | > 46 µM (inactive) | inactive |  | 11.8% (inactive) | -6.95% | 4.27% | inactive | -28.8% (inactive) |  | inactive |  | 
5 | O=C(c1cccc(F)c1)N1CCC2(CCCN(C(c3ccccc3)c3ccccc3)C2)CC1 | > 11.4 µM (inactive) | 6.31 µM (active) |  | > 46 µM (inactive) | inactive |  | 2.12% (inactive) | 14.6% | 19.7% | inactive | 17.2% (inactive) | inactive |  | 3.16 µM (active) | 
6 | COc1ccccc1CN1CCCC2(CCN(C(=O)c3cccc(F)c3)CC2)C1 | > 11.4 µM (inactive) |  |  | > 46 µM (inactive) | inactive |  | 0.576% (inactive) | 3.85% | 7.25% | inactive | 1.24% (inactive) | inactive |  |  | 
7 | CCNc1ncc2ncc(=O)n(C[C@H]3CCCO3)c2n1 | > 11.4 µM (inactive) | 10 µM (active) | > 9.22 µM (inactive) | > 46 µM (inactive) | inactive |  | 1.57% (inactive) | 16.3% | 17.2% | inactive |  |  |  |  | -20% (inactive)
8 | CC(=O)N1CCC2(CC1)CN(Cc1ccc(C#N)cc1)C2 | > 11.4 µM (inactive) |  |  | > 46 µM (inactive) | inactive |  | -1.35% (inactive) | -0.767% | -0.217% | inactive |  | inactive |  |  | 0.883% (inactive)
